# Changes are numbered by the printed parent chain.
# Tests used:
# Test in all cases: PBM; 200 nM protein, PBS
# Conditions in all cases: dsDNA, one strand shown
# HOXB9 [1] = biological target: HOXB9 (Homo sapiens, UniProt P17482 171-250, T197M)
# HOXC9 [2] = biological target: HOXC9 (Homo sapiens, UniProt P31274 178-260, K195R)
# HOXA7 [3] = biological target: HOXA7 (Homo sapiens, UniProt P31268 116-202)
# HOXB6 [4] = biological target: HOXB6 (Homo sapiens, UniProt P17509 132-218, K202E)
# HOXB9 [5] = biological target: HOXB9 (Homo sapiens, UniProt P17482 171-250)
# Chain of HOXB9 (Homo sapiens, UniProt P17482 171-250) (P17482 171-250): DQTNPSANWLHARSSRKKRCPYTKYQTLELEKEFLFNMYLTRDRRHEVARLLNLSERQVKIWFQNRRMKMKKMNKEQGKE
# HOXC9 [6] = biological target: HOXC9 (Homo sapiens, UniProt P31274 178-260)
# Chain of HOXC9 (Homo sapiens, UniProt P31274 178-260) (P31274 178-260): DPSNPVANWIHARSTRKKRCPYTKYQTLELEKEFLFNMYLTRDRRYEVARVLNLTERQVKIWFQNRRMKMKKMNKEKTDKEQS
# HOXD13 [7] = biological target: HOXD13 (Homo sapiens, UniProt P35453 263-343, T313R)
# Chain of HOXD13 (Homo sapiens, UniProt P35453 263-343, T313R) (P35453 263-343 T313R): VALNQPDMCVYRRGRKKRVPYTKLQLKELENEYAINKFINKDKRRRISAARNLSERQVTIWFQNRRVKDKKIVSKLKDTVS
# NKX2-6 = biological target: T1, NKX2-6 (Homo sapiens, UniProt A6NCS4 118-204)
# T1 sequence: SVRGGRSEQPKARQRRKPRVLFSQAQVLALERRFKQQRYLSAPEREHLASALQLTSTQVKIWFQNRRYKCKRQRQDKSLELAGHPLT
# HOXC9 [8] = biological target: HOXC9 (Homo sapiens, UniProt P31274 178-260, R193K)
# Chain of HOXC9 (Homo sapiens, UniProt P31274 178-260, R193K) (P31274 178-260 R193K): as the sequence (P31274 178-260) above, with R16K counted along it
# HOXD13 [9] = biological target: HOXD13 (Homo sapiens, UniProt P35453 263-343)
# Chain of HOXD13 (Homo sapiens, UniProt P35453 263-343) (P35453 263-343): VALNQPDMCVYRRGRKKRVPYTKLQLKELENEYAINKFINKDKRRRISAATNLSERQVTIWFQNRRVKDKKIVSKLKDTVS
# HOXC10 [10] = biological target: HOXC10 (Homo sapiens, UniProt Q9NYD6 254-340, K271E)
# Chain of HOXC10 (Homo sapiens, UniProt Q9NYD6 254-340, K271E) (Q9NYD6 254-340 K271E): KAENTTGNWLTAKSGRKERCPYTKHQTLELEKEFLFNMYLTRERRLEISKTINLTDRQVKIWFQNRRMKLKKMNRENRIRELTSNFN
# HOXD13 [11] = biological target: HOXD13 (Homo sapiens, UniProt P35453 263-343, T313A)
# Chain of HOXD13 (Homo sapiens, UniProt P35453 263-343, T313A) (P35453 263-343 T313A): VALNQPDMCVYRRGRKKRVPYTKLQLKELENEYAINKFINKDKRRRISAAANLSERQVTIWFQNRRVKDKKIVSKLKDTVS
# HOXB9 [12] = biological target: HOXB9 (Homo sapiens, UniProt P17482 171-250, R186Q)
# Chain of HOXB9 (Homo sapiens, UniProt P17482 171-250, R186Q) (P17482 171-250 R186Q): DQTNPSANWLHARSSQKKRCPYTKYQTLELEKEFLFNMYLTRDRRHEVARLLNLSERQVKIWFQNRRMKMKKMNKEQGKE
# HOXC9 [13] = biological target: HOXC9 (Homo sapiens, UniProt P31274 178-260, R222W)
# Chain of HOXC9 (Homo sapiens, UniProt P31274 178-260, R222W) (P31274 178-260 R222W): as the sequence (P31274 178-260) above, with R45W counted along it
# HOXA7 [14] = biological target: HOXA7 (Homo sapiens, UniProt P31268 116-202, W177C)
# Chain of HOXA7 (Homo sapiens, UniProt P31268 116-202, W177C) (P31268 116-202 W177C): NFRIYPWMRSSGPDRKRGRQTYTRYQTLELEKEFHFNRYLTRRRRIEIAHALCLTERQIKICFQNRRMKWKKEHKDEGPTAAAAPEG
# HOXB6 [15] = biological target: HOXB6 (Homo sapiens, UniProt P17509 132-218)
# Chain of HOXB6 (Homo sapiens, UniProt P17509 132-218) (P17509 132-218): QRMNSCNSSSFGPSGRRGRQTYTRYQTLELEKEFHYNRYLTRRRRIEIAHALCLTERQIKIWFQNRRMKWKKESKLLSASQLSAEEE
# VENTX [16] = biological target: T2, VENTX (Homo sapiens, UniProt O95231 78-163, R121Q)
# T2 sequence: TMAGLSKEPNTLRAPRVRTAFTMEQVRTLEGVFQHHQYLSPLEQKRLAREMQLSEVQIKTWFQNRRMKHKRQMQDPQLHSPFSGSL
# VENTX [17] = biological target: T3, VENTX (Homo sapiens, UniProt O95231 78-163)
# T3 sequence: T2 sequence with Q44R
# VENTX [18] = biological target: T4, VENTX (Homo sapiens, UniProt O95231 78-163, Y115F)
# T4 sequence: T2 sequence with Y38F, Q44R
# CRX = CRX (Homo sapiens, UniProt O43186 26-111, R41L)
# Chain of CRX (O43186 26-111 R41L): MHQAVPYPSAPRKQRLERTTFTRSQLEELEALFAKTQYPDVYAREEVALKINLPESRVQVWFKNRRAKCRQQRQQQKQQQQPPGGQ
# HOXC10 [19] = biological target: HOXC10 (Homo sapiens, UniProt Q9NYD6 254-340)
# Chain of HOXC10 (Homo sapiens, UniProt Q9NYD6 254-340) (Q9NYD6 254-340): as the sequence (Q9NYD6 254-340 K271E) above, with E18K counted along it
# ALX4 = ALX4 (Homo sapiens, UniProt Q9H161 200-286, Q225E)
# Chain of ALX4 (Q9H161 200-286 Q225E): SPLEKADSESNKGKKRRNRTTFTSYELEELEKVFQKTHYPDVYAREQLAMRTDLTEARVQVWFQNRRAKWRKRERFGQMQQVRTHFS
# VAX1 [20] = biological target: VAX1 (Homo sapiens, UniProt Q5SQQ9 86-172)
# Chain of VAX1 (Homo sapiens, UniProt Q5SQQ9 86-172) (Q5SQQ9 86-172): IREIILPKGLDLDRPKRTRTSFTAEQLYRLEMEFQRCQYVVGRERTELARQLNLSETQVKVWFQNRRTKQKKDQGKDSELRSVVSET
# VAX1 [21] = biological target: VAX1 (Homo sapiens, UniProt Q5SQQ9 86-172, T142I)
# Chain of VAX1 (Homo sapiens, UniProt Q5SQQ9 86-172, T142I) (Q5SQQ9 86-172 T142I): as the sequence (Q5SQQ9 86-172) above, with T57I counted along it
# VAX1 [22] = biological target: VAX1 (Homo sapiens, UniProt Q5SQQ9 86-172, K157R)
# Chain of VAX1 (Homo sapiens, UniProt Q5SQQ9 86-172, K157R) (Q5SQQ9 86-172 K157R): as the sequence (Q5SQQ9 86-172) above, with K72R counted along it
# Chain of HOXA7 (Homo sapiens, UniProt P31268 116-202) (P31268 116-202): as the sequence (P31268 116-202 W177C) above, with C62W counted along it
# Chain of HOXB6 (Homo sapiens, UniProt P17509 132-218, K202E) (P17509 132-218 K202E): as the sequence (P17509 132-218) above, with K71E counted along it
# Chain of HOXB9 (Homo sapiens, UniProt P17482 171-250, T197M) (P17482 171-250 T197M): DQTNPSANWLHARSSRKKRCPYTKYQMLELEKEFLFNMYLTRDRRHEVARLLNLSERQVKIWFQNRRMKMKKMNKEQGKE
# Chain of HOXC9 (Homo sapiens, UniProt P31274 178-260, K195R) (P31274 178-260 K195R): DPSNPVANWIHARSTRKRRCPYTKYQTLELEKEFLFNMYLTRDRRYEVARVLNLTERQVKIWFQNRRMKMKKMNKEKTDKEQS
sequence,measurement,setting,value
GCTATTAA,binding signal,HOXB9 [1],"10 upbm affinity estimate (log intensity, higher = more binding, comparable within an allelic series)"
same,binding signal,HOXC9 [2],"12.7 upbm affinity estimate (log intensity, higher = more binding, comparable within an allelic series)"
same,binding signal,HOXA7 [3],"11.4 upbm affinity estimate (log intensity, higher = more binding, comparable within an allelic series)"
same,binding signal,HOXB6 [4],"9.98 upbm affinity estimate (log intensity, higher = more binding, comparable within an allelic series)"
same,binding signal,HOXB9 [5],"12 upbm affinity estimate (log intensity, higher = more binding, comparable within an allelic series)"
same,binding signal,HOXC9 [6],"12.8 upbm affinity estimate (log intensity, higher = more binding, comparable within an allelic series)"
same,binding signal,HOXD13 [7],"10.7 upbm affinity estimate (log intensity, higher = more binding, comparable within an allelic series)"
same,binding signal,NKX2-6,"11.8 upbm affinity estimate (log intensity, higher = more binding, comparable within an allelic series)"
same,binding signal,HOXC9 [8],"12.7 upbm affinity estimate (log intensity, higher = more binding, comparable within an allelic series)"
same,binding signal,HOXD13 [9],"11.8 upbm affinity estimate (log intensity, higher = more binding, comparable within an allelic series)"
same,binding signal,HOXC10 [10],"11.8 upbm affinity estimate (log intensity, higher = more binding, comparable within an allelic series)"
same,binding signal,HOXD13 [11],"11.5 upbm affinity estimate (log intensity, higher = more binding, comparable within an allelic series)"
same,binding signal,HOXB9 [12],"11.8 upbm affinity estimate (log intensity, higher = more binding, comparable within an allelic series)"
same,binding signal,HOXC9 [13],"10.9 upbm affinity estimate (log intensity, higher = more binding, comparable within an allelic series)"
same,binding signal,HOXA7 [14],"8.84 upbm affinity estimate (log intensity, higher = more binding, comparable within an allelic series)"
same,binding signal,HOXB6 [15],"11.8 upbm affinity estimate (log intensity, higher = more binding, comparable within an allelic series)"
CCTAATCG,binding signal,VENTX [16],"11.4 upbm affinity estimate (log intensity, higher = more binding, comparable within an allelic series)"
same,binding signal,VENTX [17],"12.5 upbm affinity estimate (log intensity, higher = more binding, comparable within an allelic series)"
same,binding signal,VENTX [18],"11.3 upbm affinity estimate (log intensity, higher = more binding, comparable within an allelic series)"
same,binding signal,CRX,"10.8 upbm affinity estimate (log intensity, higher = more binding, comparable within an allelic series)"
GCAATAAA,binding signal,HOXB9 [1],"10 upbm affinity estimate (log intensity, higher = more binding, comparable within an allelic series)"
same,binding signal,HOXC9 [2],"13.2 upbm affinity estimate (log intensity, higher = more binding, comparable within an allelic series)"
same,binding signal,HOXA7 [3],"11.2 upbm affinity estimate (log intensity, higher = more binding, comparable within an allelic series)"
same,binding signal,HOXC10 [19],"12.8 upbm affinity estimate (log intensity, higher = more binding, comparable within an allelic series)"
same,binding signal,HOXB6 [4],"9.94 upbm affinity estimate (log intensity, higher = more binding, comparable within an allelic series)"
same,binding signal,ALX4,"10.5 upbm affinity estimate (log intensity, higher = more binding, comparable within an allelic series)"
same,binding signal,HOXB9 [5],"12.6 upbm affinity estimate (log intensity, higher = more binding, comparable within an allelic series)"
same,binding signal,HOXC9 [6],"13.3 upbm affinity estimate (log intensity, higher = more binding, comparable within an allelic series)"
same,binding signal,HOXD13 [7],"11 upbm affinity estimate (log intensity, higher = more binding, comparable within an allelic series)"
same,binding signal,HOXC9 [8],"13.1 upbm affinity estimate (log intensity, higher = more binding, comparable within an allelic series)"
same,binding signal,HOXD13 [9],"12.3 upbm affinity estimate (log intensity, higher = more binding, comparable within an allelic series)"
same,binding signal,HOXC10 [10],"12.3 upbm affinity estimate (log intensity, higher = more binding, comparable within an allelic series)"
same,binding signal,HOXD13 [11],"12.1 upbm affinity estimate (log intensity, higher = more binding, comparable within an allelic series)"
same,binding signal,HOXB9 [12],"12.3 upbm affinity estimate (log intensity, higher = more binding, comparable within an allelic series)"
same,binding signal,HOXC9 [13],"11.4 upbm affinity estimate (log intensity, higher = more binding, comparable within an allelic series)"
same,binding signal,HOXA7 [14],"8.8 upbm affinity estimate (log intensity, higher = more binding, comparable within an allelic series)"
same,binding signal,HOXB6 [15],"11.7 upbm affinity estimate (log intensity, higher = more binding, comparable within an allelic series)"
GCGCGAAC,binding signal,VENTX [16],"8.01 upbm affinity estimate (log intensity, higher = more binding, comparable within an allelic series)"
same,binding signal,VENTX [17],"8 upbm affinity estimate (log intensity, higher = more binding, comparable within an allelic series)"
same,binding signal,VENTX [18],"8.06 upbm affinity estimate (log intensity, higher = more binding, comparable within an allelic series)"
same,binding signal,VAX1 [20],"7.03 upbm affinity estimate (log intensity, higher = more binding, comparable within an allelic series)"
same,binding signal,VAX1 [21],"7.1 upbm affinity estimate (log intensity, higher = more binding, comparable within an allelic series)"
same,binding signal,VAX1 [22],"7.1 upbm affinity estimate (log intensity, higher = more binding, comparable within an allelic series)"
